Measurements: PubChem BioAssay AID1159580 (chemical genetic matrix, 2015)
About 2,000 (36%) of roughly 5,500 compounds were called active. Another 18% or so got no clear call; they are omitted. Rule as the data show it: active = normalized growth mostly below about 0.91 (no sharp cut-off); inconclusive = no clear call, values can overlap the other calls; inactive = mostly above about 0.92. The list shows a part of the results.

Assay: chemical genetic growth profiling, strain panel (AID 1159580);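 also: tested at 20 µM; growth read once vehicle control cultures reached saturation at 30 °C; 1 = growth at the plate median or of vehicle wells; lower values mean less growth of the strain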
Conditions: S. cerevisiae deletion strains, growth OD
[1] = locus YDL101C, strain DUN1, stronger effect = lower value
[2] = locus YHR030C, strain SLT2, stronger effect = lower value
[3] = locus YGR078C, strain PAC10, stronger effect = lower value
[4] = locus YNL153C, strain GIM3, stronger effect = lower value
[5] = locus YPL055C, strain LGE1, stronger effect = lower value
[6] = locus YPL241C, strain CIN2, stronger effect = lower value

Measured: normalized growth

O=C(C=C(O)c1ccc(Br)cc1)C(=O)Nc1ccccc1
active: locus YAR019C, strain CDC15, stronger effect = lower value 0.489 | locus YBL105C, strain PKC1, stronger effect = lower value 0.637 | locus YBR135W, strain CKS1, stronger effect = lower value 0.686 | locus YBR136W, strain MEC1, stronger effect = lower value 0.851 | locus YBR160W, strain CDC28, stronger effect = lower value 0.893 | locus YDL017W, strain CDC7, stronger effect = lower value 0.683 | locus YDL028C, strain MPS1, stronger effect = lower value 0.834 | [1] 0.379 | locus YDL108W, strain KIN28, stronger effect = lower value 0.874 | locus YDL132W, strain cdc53, stronger effect = lower value 0.76 | locus YDL214C, strain PRR2, stronger effect = lower value 0.145 | locus YDR052C, strain DBF4, stronger effect = lower value 0.849 | locus YDR054C, strain cdc34, stronger effect = lower value 0.581 | locus YDR226W, strain ADK1, stronger effect = lower value 0.869 | locus YDR477W, strain SNF1, stronger effect = lower value 0.105 | locus YER123W, strain YCK3, stronger effect = lower value 0.124 | locus YER133W, strain GLC7, stronger effect = lower value 0.229 | locus YFL009W, strain cdc4, stronger effect = lower value 0.7 | locus YFL029C, strain CAK1, stronger effect = lower value 0.439 | locus YFR003C, strain YPI1, stronger effect = lower value 0.718 | locus YFR019W, strain FAB1, stronger effect = lower value 0.128 | locus YFR028C, strain CDC14, stronger effect = lower value 0.448 | locus YGR040W, strain KSS1, stronger effect = lower value 0.109 | locus YGR052W, strain FMP48, stronger effect = lower value 0.132 | locus YGR092W, strain DBF2, stronger effect = lower value 0.104 | [2] 0.148 | locus YHR079C, strain IRE1, stronger effect = lower value 0.159 | locus YHR082C, strain KSP1, stronger effect = lower value 0.136 | locus YHR205W, strain SCH9, stronger effect = lower value 0.0311 | locus YIL147C, strain SLN1, stronger effect = lower value 0.848 | locus YJL095W, strain BCK1, stronger effect = lower value 0.136 | locus YJL128C, strain PBS2, stronger effect = lower value 0.483 | locus YJL157C, strain FAR1, stronger effect = lower value 0.113 | locus YJR016C, strain ILV3, stronger effect = lower value 0.156 | locus YJR066W, strain TOR1 (second series), stronger effect = lower value 0.115 | locus YJR066W, strain TOR1, stronger effect = lower value 0.122 | locus YKL048C, strain ELM1, stronger effect = lower value 0.136 | locus YKL067W, strain YNK1, stronger effect = lower value 0.127 | locus YKL101W, strain HSL1, stronger effect = lower value 0.103 | locus YKL193C, strain SDS22, stronger effect = lower value 0.761 | locus YKL203C, strain TOR2, stronger effect = lower value 0.142 | locus YLR113W, strain HOG1, stronger effect = lower value 0.145 | locus YLR133W, strain CKI1, stronger effect = lower value 0.127 | locus YLR403W, strain SFP1, stronger effect = lower value 0.00467 | locus YML070W, strain DAK1, stronger effect = lower value 0.129 | locus YMR001C, strain CDC5, stronger effect = lower value 0.449 | locus YMR205C, strain PFK2 (second series), stronger effect = lower value 0.118 | locus YMR277W, strain FCP1, stronger effect = lower value 0.728 | locus YNL006W, strain LST8, stronger effect = lower value 0.158 | locus YNL020C, strain ARK1, stronger effect = lower value 0.109 | locus YNL161W, strain CBK1, stronger effect = lower value 0.77 | locus YNL183C, strain NPR1, stronger effect = lower value 0.131 | locus YNL207W, strain RIO2, stronger effect = lower value 0.824 | locus YNL222W, strain SSU72, stronger effect = lower value 0.786 | locus YNL307C, strain MCK1 (second series), stronger effect = lower value 0.114 | locus YOL078W, strain AVO1, stronger effect = lower value 0.76 | locus YOL136C, strain PFK27, stronger effect = lower value 0.109 | locus YOR061W, strain CKA2, stronger effect = lower value 0.0904 | locus YOR119C, strain RIO1, stronger effect = lower value 0.134 | locus YOR231W, strain MKK1, stronger effect = lower value 0.14 | locus YOR329C, strain SCD5, stronger effect = lower value 0.79 | locus YPL031C, strain PHO85, stronger effect = lower value 0.105 | locus YPL153C, strain RAD53, stronger effect = lower value 0.103 | locus YPL204W, strain HRR25, stronger effect = lower value 0.114 | locus YPL209C, strain IPL1, stronger effect = lower value 0.646 | locus YPL256C, strain CLN2, stronger effect = lower value 0.17 | locus YPR025C, strain CCL1, stronger effect = lower value 0.871 | locus YPR106W, strain ISR1, stronger effect = lower value 0.513 | locus YPR111W, strain DBF20, stronger effect = lower value 0.724 | strain NNK1, stronger effect = lower value 0.106 | strain TSCII, stronger effect = lower value 0.39

O=C(Nc1ccccc1C(=O)Nc1ccc(Br)cc1)c1ccccc1
inactive: locus YAL013W, strain DEP1, stronger effect = lower value 1.01 | locus YBR229C, strain ROT2, stronger effect = lower value 1.02 | [1] 1.05 | locus YDR150W, strain NUM1, stronger effect = lower value 1 | locus YEL061C, strain CIN8, stronger effect = lower value 0.998 | [3] 1.02 | locus YGR229C, strain SMI1, stronger effect = lower value 1.03 | [2] 1.03 | locus YHR087W, strain rtc3, stronger effect = lower value 1.03 | locus YJL187C, strain SWE1, stronger effect = lower value 1.01 | locus YJR043C, strain POL32, stronger effect = lower value 1.03 | locus YJR075W, strain HOC1, stronger effect = lower value 0.997 | locus YKL190W, strain CNB1, stronger effect = lower value 1.03 | locus YLR039C, strain RIC1, stronger effect = lower value 1.02 | locus YLR058C, strain SHM2 (second series), stronger effect = lower value 1.02 | locus YLR085C, strain ARP6, stronger effect = lower value 1 | locus YLR262C, strain YPT6, stronger effect = lower value 1.03 | locus YML094W, strain GIM5, stronger effect = lower value 1.01 | locus YMR219W, strain ESC1, stronger effect = lower value 1.01 | locus YMR263W, strain SAP30, stronger effect = lower value 1.03 | [4] 1.03 | locus YNL298W, strain CLA4 (second series), stronger effect = lower value 1.06 | locus YNL322C, strain KRE1, stronger effect = lower value 1.02 | locus YNR030W, strain Alg12, stronger effect = lower value 1.02 | [5] 1.08 | [6] 1.01 | locus YPR135W, strain CTF4, stronger effect = lower value 1.17

c1ccc2cc(CC3=NCCN3)ccc2c1
inactive: locus YAL040C, strain CLN3, stronger effect = lower value 1.01 | locus YCL061C, strain MRC1 (second series), stronger effect = lower value 1 | locus YDR363W, strain ESC2, stronger effect = lower value 1.02 | locus YER002W, strain NOP16, stronger effect = lower value 0.998 | [3] 1.01 | locus YMR307W, strain GAS1, stronger effect = lower value 1 | locus YNL128W, strain TEP1, stronger effect = lower value 1 | [4] 0.982 | locus YNL175C, strain NOP13, stronger effect = lower value 1.01 | locus YNL197C, strain WHI3, stronger effect = lower value 1.02 | locus YNL224C, strain SQS1, stronger effect = lower value 1.01 | locus YOR083W, strain WHI5 (second series), stronger effect = lower value 1 | [5] 1.01 | [6] 0.996
